TDP1 cell noCPT: qHTS for Inhibitors of human tyrosyl-DNA phosphodiesterase 1 (TDP1): qHTS in cells in absence of CPT; DT40 Tdp1-/- hTDP1 cells, no CPT, ATP luminescence, 48 h; Potency, µM (top dose mostly 46.2 µM), for inactives: at the highest dose activity change, negative = growth inhibition, actives largely listed as inhibitors; 420,000 tested, 15% active; AID 686978, 2013; also: % is scaled to controls: 0 for no effect and ±100 for the full control effect; nearly all actives have a fitted effect of over 55% in size
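Luminescent ATP content (CellTiter-Glo) served as the growth readout. Knockout chicken DT40 cells expressing human TDP1 were exposed to compounds without camptothecin for a minimum 48 hr at 37 °C.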
TDP1 cell CPT: DT40-hTDP1 cell growth loss with CPT | chicken DT40 Tdp1-/-;hTDP1 cells + 20 nM CPT, ATP luminescence, 48 h | Potency, µM (series often up to 46.2 µM), for the others: top-dose activity change, negative = growth inhibition, hits mostly inhibitors | 420,000 tested, 12% active | AID 686979; also: % is scaled to controls: 0 for no effect and ±100 for the full control effect; nearly all actives have a fitted effect of over 55% in size
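Chicken DT40 Tdp1-/- cells stably complemented with human TDP1 were seeded at 400 cells/well in medium containing 20 nM camptothecin, exposed to pin-transferred compounds, and grown at 37 °C for at least 48 hr. Viability was read as ATP luminescence.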
ATXN viability: cell viability loss in ATXN counter-screen. Potency, µM (top dose mostly 56.7 µM), hits mostly cytotoxic. 400,000 tested, 0.49% active. S2 cells (HEK-293 line with an ATXN2-luciferase reporter) viability, CellTiter-Fluor protease fluorescence, 24 h; also: nearly all actives have a fitted effect of over 40% in size
TGFb inhibitor: TGF-b pathway inhibition; HepG2 CAGA-GFP TGF-b/SMAD3 reporter, GFP fluorescence, 18 h; TGF-beta stimulated, 500 pg/mL final; Potency, µM (doses to about 46.1 µM), for the others: top-dose activity, negative = inhibition, hits mostly inhibitors; 410,000 tested, 1.2% active; AID 588855; also: % is scaled to controls: 0 for no effect and ±100 for the full control effect; nearly all actives have a fitted effect of over 65% in size
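Inhibition of TGF-beta-driven CAGA-GFP reporter expression in HEPG2 cells is measured by cellular GFP fluorescence after 18 h stimulation with 500 pg/mL recombinant TGF-beta in 1% FBS medium at 37 degrees C.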
HepG2 tox: counter-screen for TGF-b inhibitors: cytotoxicity in HepG2 cells. HepG2 CAGA-GFP viability, ATP luminescence, 18 h. Potency, µM (highest dose often 46.1 µM), for the others: at the top dose activity change, negative = cytotoxicity, most hits filed as cytotoxic. 410,000 tested, 0.76% active
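CellTiter-Glo luminescence gave cytotoxicity after 18 hours at 37 degrees C. The cells were HepG2 CAGA-GFP in 1% FBS DMEM, stimulated with 500 pg/mL TGF-beta after compound addition. %Activity was normalised to no-cell wells (complete cell-killing) and DMSO (no toxicity), and curves were fitted and classified.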
ATXN2 expr inh: ATXN2 expression inhibition. Potency, µM (highest dose often 57 µM), for inactives: at the top dose activity change, negative = inhibition, hits mostly inhibitors. 360,000 tested, 0.72% active. HEK-293 ATXN2-luciferase reporter, luminescence, 24 h; also: % is scaled to controls: 0 for no effect and ±100 for the full control effect; nearly all actives have a fitted effect of over 55% in size
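ATXN2-luciferase reporter cells (luciferase flanked by upstream and downstream ATXN2 gene portions) were treated 24 h at 37 °C with compounds at up to 57 uM. SteadyGlo luminescence gave expression; GF-AFC fluorescence gave viability.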
Active calls of the source: *; i = inactive; ? = inconclusive; . = not tested or not shown; [ ] = another dose, or the depositor's remark. Compounds with a hit are over-represented: about 17% of the library has one in this group of screens. Calls follow the shape of the dose curve; as a rule, active = well fitted curve in the direction sought with a large enough effect; inconclusive = small, poorly fitted or top-dose-only effect, or another doubt; inactive = no such curve, though single readings can be large; an effect the other way counts as inactive or inconclusive. Potency is read from the fitted curve at half-maximal effect.

SMILES | TDP1 cell noCPT | TDP1 cell CPT | ATXN viability | TGFb inhibitor | HepG2 tox | ATXN2 expr inh
Cn1nc(C(=O)N2CCN(c3ccccc3)CC2)c2c1-c1ccccc1SC2 | 9% | -5% | . | -1% | -26% | .
COc1ccc(CN2C(=O)C(CC(C)C)Nc3ncnc(N4CCCCC4)c32)cc1 (stereo not given) | ? | ? | i | -26% | -9% | -12%
O=[N+]([O-])c1ccc(/C=N/Nc2nc(N3CCCCC3)nc(N3CCCCC3)n2)cc1 | 16µM* | ? | i | -3% | -1% | .
CN1CCN(C(c2ccc(F)cc2)c2ccc3cccnc3c2O)CC1 (stereo not given) | -6% | 4% | i | -12% | -15% | .
COCCN(CCOC)c1nc(-c2ccc(C)cc2)nc2ccccc12 | 18µM* | ? | ? | -21% | -14% | .
CCc1ccccc1NC(=O)c1cnc2sc(N3CCOCC3)nn2c1=O | -11% | -4% | i | -29% | 8% | -17%
Cc1ccc(O)c(NC(=S)NC(=O)c2ccccc2Cl)c1 | ? | ? | i | -29% | -28% | 16%
O=C(c1cccc(S(=O)(=O)N2CCOCC2)c1)N(CCO)Cc1ccccc1 | 0% | -23% | i | -1% | -11% | 2%
N#Cc1ccc(/C=C/C(=O)c2ccco2)cc1 | 10µM* | 9.2µM* | ? | ? | -63% | -11%
COc1ccc(CCNc2nc(-c3ccc(NC(C)=O)cc3)cs2)cc1OC | ? | ? | i | ? | 1% | -2%
O=C(CN(c1cccc([N+](=O)[O-])c1)S(=O)(=O)c1ccccc1)N1CCCCC1 | 10% | 0% | i | 2% | 8% | -2%
C#CCN1C=C(C(=O)OCC)C(C)N(Cc2ccccc2I)S1(=O)=O (stereo not given) | 8.2µM* | 13µM* | i | ? | -8% | ?
Cc1cc(/C=N/NC(N)=S)c(C)n1-c1ccc(Cl)c(Cl)c1 | 3.7µM* | 2.6µM* | ? | ? | -67% | -29%
O=C(COC(=O)c1c[nH]c(=O)[nH]c1=O)Nc1cccc([N+](=O)[O-])c1 | 0% | 1% | i | 21% | 8% | .
COc1cc(NC(=O)c2c(-c3ccc(C)cc3)nnc3ccccc23)cc(OC)c1OC | 9% | -20% | . | 0% | -23% | .
Cc1cc(C(=O)CSc2nc(N)cc(N)n2)c(C)n1-c1cccc(F)c1 | ? | ? | i | -1% | -1% | 11%
COc1ccc(-n2c(C)c(C(C)=O)c3cc(OC(=O)COc4ccccc4)ccc32)cc1 | 7.3µM* | 6.5µM* | i | 4% | -7% | 9%
CC(Sc1nnc(COc2ccc(Cl)cc2)n1Cc1ccco1)C(=O)N1CCNC1=O (stereo not given) | ? | ? | i | -11% | -29% | -23%
Cc1nn(Cc2ccc(C(=O)N3c4ccc(F)cc4CCC3C)o2)c(C)c1Br (stereo not given) | 16µM* | 21µM* | i | ? | -31% | 2%
O=C(/C(=C/c1ccc(Cl)cc1)c1nc2ccccc2[nH]1)c1ccccc1 | 7.3µM* | 13µM* | . | 5µM* | 2.5µM* | ?
CC[C@@H](C)[C@H](CN[C@H](CNC)C(C)C)NC[C@@H](C)c1ccc(CC(C)C)cc1 | 1.5µM* | 1.5µM* | . | ? | -111% | 28µM*
Cc1[nH]n(-c2ccccc2)c(=O)c1/C=N/Nc1nncc(-c2ccccc2)n1 | 1µM* | 1µM* | i | ? | -5% | 2.8µM*
COc1ccccc1CCNC(=O)c1ccc(-c2nc(CSc3ccc(C)cc3)c(C)o2)cc1 | 8.2µM* | 16µM* | i | 3% | -8% | -23%
CCOc1ccc(CNC(=O)Cn2cc3c(n2)-c2c(oc(C(=O)N4CCOCC4)c2C)CC3)cc1 | 21µM* | ? | . | ? | -18% | .
Cc1ccc(CNC(=O)C2CCN(S(=O)(=O)c3ccc4c(c3)CC(C)N4C(=O)C3CC3)CC2)cc1 (stereo not given) | 0% | -11% | i | -22% | -16% | -20%
